Results on 40 molecules are retold here after PubChem BioAssay AID720518 (National Center for Advancing Translational Sciences (NCATS), 2013).

Results filed as inconclusive are left out. Values without a mark were called inactive. The call rests on the fitted dose curve.

A short description of the test: qHTS for Inhibitors of Cell Surface uPA Generation: Wild-type Protective Antigen (WT-PrAg) Counterscreen for Cherry-picked Compounds. Further: 0% is about no effect. The settings on record: cells, WT protective antigen toxicity counterscreen; series mostly up to 115 µM; activity (protection): at the top concentration. A general note: qHTS replaces the single test concentration by a dilution series.
For `C=C(C(=O)O)C1CCC2(C)CCCC(C)(O)C2C1` (stereo not given), the “activity (protection)” value was -0.0048%.

Turning to `COc1ccc(OC)c(N2C(=O)CC(Cc3cc(C)cc(C)c3)C2=O)c1` (stereo not given), the “activity (protection)” value is -0.552%.

Take `COc1ccc(-c2cc3nc(-c4ccccc4)cc(N4CCCC(O)C4)n3n2)cc1` (stereo not given): the “activity (protection)” value was 2.16%.

Turning to `CCC(C)NC(=O)c1ccc2nc(-c3ccc(OC)c(OC)c3)c(-c3ccc(OC)c(OC)c3)nc2c1` (stereo not given), the “activity (protection)” value is -2.18%.

In the case of `CC1CCN(C2=C(NS(=O)(=O)c3ccc(Br)cc3)C(=O)c3ccccc3C2=O)CC1`, the “activity (protection)” value is -2.21%.

With `Cc1c(NC(=S)Nc2ccc(Cl)cc2)c(=O)n(-c2ccccc2)n1C`, the “activity (protection)” value is -0.304%.

`CC(C)CCN1C(=O)c2ccc(-c3nc4ccccc4c(=O)o3)cc2C1=O`: the “activity (protection)” value is -0.862%.

On to `CC1CCCN(C(=O)c2ccc(-c3ccccc3Cl)o2)C1` (stereo not given), for which the “activity (protection)” value is -2.52%.

Take `Cc1ccc(NC(=O)c2ccc(=O)[nH]n2)cc1S(=O)(=O)Nc1ccccc1Cl`: the “activity (protection)” value was 1.01%.

Consider `Cc1ccc2sc(NNC(=O)c3ccc4c(c3)OCCO4)nc2c1C`, for which the “activity (protection)” value was -2.4%.

As for `Cc1cc(/C=N/NC(=O)c2ccccc2F)c(C)n1-c1ccccc1`, the “activity (protection)” value was -0.8%.

For `O=C(Nc1ccc(N2CCOCC2)cc1)c1ccc(Cl)c(S(=O)(=O)N2CCCC2)c1`, the “activity (protection)” value was -0.904%.

As to `COCCN(C(=O)c1ccc(OC2CCN(S(=O)(=O)N(C)C)CC2)cc1)C(C)C`, the “activity (protection)” value was 0.247%.

With `COC(=O)c1cc(CNC(=O)c2ccc(N3CCCC3)c([N+](=O)[O-])c2)ccc1OC`, the “activity (protection)” value was -1.8%.

`C/C=C(/C(=C/C)c1ccc(O)cc1)c1ccc(O)cc1`: the “activity (protection)” value was -2.13%.

In the case of `Cc1cc2[nH]c(=O)c(=O)[nH]c2cc1S(=O)(=O)NC1CCC(C)CC1` (stereo not given), the “activity (protection)” value is -0.438%.

Turning to `CC(Sc1nnc2ccccn12)C(=O)NCc1ccc2c(c1)OCO2` (stereo not given), the “activity (protection)” value was 0.198%.

As for `COc1ccc(C(=O)NNC(=O)Cc2ccc(Cl)cc2)cc1`, the “activity (protection)” value was 1.34%.

For `COc1cc(CCC(=O)OCC(=O)NCc2ccccc2)cc(OC)c1OC`, the “activity (protection)” value was 0.75%.

Take `O=C(CSc1nncs1)NC(=O)NCc1ccco1`: the “activity (protection)” value is -1.16%.

Regarding `COc1cc(CNCc2ccc3c(c2)OCO3)c([N+](=O)[O-])cc1OC`, the “activity (protection)” value is 0.0004%.

Consider `COCCNC(=O)COCc1cc(-c2ccc3c(c2)OCO3)on1`, for which the “activity (protection)” value was -0.885%.

In the case of `CNC(=S)N1C2CCCC1CC(NC(=O)c1ccc(F)cc1)C2` (stereo not given), the “activity (protection)” value was 0.664%.

With `COC(=O)CCSCC(=O)N1N=C(c2ccc(OC)cc2)CC1c1cccc(OC)c1OC` (stereo not given), the “activity (protection)” value was -2.08%.

Take `Cc1ccc(C2=NS(=O)(=O)N(C)C(C(=O)NC3CCCC3)=C2)cc1`: the “activity (protection)” value was -0.662%.

For `CCC(NC(=S)NCc1ccc(F)cc1)c1ccccc1` (stereo not given), the “activity (protection)” value is 0.549%.

Consider `Cc1ccc(S(=O)(=O)N2CCC(C(=O)OC(C)C(=O)NC3CCCCC3C)CC2)cc1` (stereo not given), for which the “activity (protection)” value was 0.942%.

Consider `O=C(NCc1ccco1)/C(=C\c1cccs1)NC(=O)c1ccccc1`, for which the “activity (protection)” value is -0.228%.

With `O=C(C[n+]1ccccc1)Nc1ccccc1C(F)(F)F`, the “activity (protection)” value is 0.0894%.

In the case of `COc1cc2oc(=O)ccc2cc1[C@H](O)[C@@H](O)C(C)(C)O`, the “activity (protection)” value was -0.25%.

Consider `CC(C)NC(=O)NC(=O)CN1C(=O)NC(Cc2c[nH]c3ccccc23)C1=O` (stereo not given), for which the “activity (protection)” value is -0.356%.

Consider `COc1ccc(OC)c(S(=O)(=O)N2CCC(NC(=O)c3ccccc3)CC2)c1`, for which the “activity (protection)” value was 0.873%.

`Cn1cc(SCC(=O)Nc2nccs2)c2ccccc21`: the “activity (protection)” value is -1.59%.

Take `O=C(COc1cc2oc(=O)cc(-c3ccccc3)c2cc1Cl)NC(Cc1c[nH]c2ccc(O)cc12)C(=O)O` (stereo not given): the “activity (protection)” value was 0.799%.

`CN(c1ccccc1)S(=O)(=O)c1ccc(C(=O)Nc2nnc(C3CC3)o2)cc1`: the “activity (protection)” value was -1.7%.

As to `NC(=O)CC(NC(=O)Cc1cccc2ccccc12)c1ccc(N2CCN(c3ccc(F)cc3)CC2)c([N+](=O)[O-])c1` (stereo not given), the “activity (protection)” value is -0.604%.

Take `Cc1ccc(S(=O)(=O)N2CCOCC2)cc1NC(=O)CSc1nc(N)cc(N)n1`: the “activity (protection)” value is -0.596%.

For the molecule `Cc1ccc(CC2CC(=O)N(c3cc(C)ccc3C)C2=O)cc1` (stereo not given), the “activity (protection)” value is 2.84%.

For `CCN(CC)S(=O)(=O)c1ccc(C(=O)Nc2nnc(COC)o2)cc1`, the “activity (protection)” value was -0.774%.

As for `O=S(=O)(NCC(c1cccnc1)N1CCOCC1)c1ccccc1` (stereo not given), the “activity (protection)” value is -1.02%.
